{
  "source": "PubChem BioAssay (Tox21)",
  "note": "Several values for one entry are separate records, joined by “and”; a condition that tells them apart may be missing. Identical values can stand only once. Inconclusive results are not listed. Where a call stands in place of a potency, no number is given. Some compounds were tested as several samples or in several runs, with calls that do not always agree. Activity calls are given as the source filed them. The call rests on the fitted dose curve; in most records, active means well fitted inhibition curve with a large enough effect in the signal ratio in the repeat runs (not every such curve was filed as active); inconclusive means weak or mixed curves, or effect the other way; inactive means no such curve, though single readings can be large or run the other way; the % refers to the signal ratio. Potency means the concentration at half of the fitted maximal effect.",
  "data": [
    {"target": "Glucocorticoid receptor (Homo sapiens) (UniProt P04150)", "sequence (P04150 whole entry, looked up)": "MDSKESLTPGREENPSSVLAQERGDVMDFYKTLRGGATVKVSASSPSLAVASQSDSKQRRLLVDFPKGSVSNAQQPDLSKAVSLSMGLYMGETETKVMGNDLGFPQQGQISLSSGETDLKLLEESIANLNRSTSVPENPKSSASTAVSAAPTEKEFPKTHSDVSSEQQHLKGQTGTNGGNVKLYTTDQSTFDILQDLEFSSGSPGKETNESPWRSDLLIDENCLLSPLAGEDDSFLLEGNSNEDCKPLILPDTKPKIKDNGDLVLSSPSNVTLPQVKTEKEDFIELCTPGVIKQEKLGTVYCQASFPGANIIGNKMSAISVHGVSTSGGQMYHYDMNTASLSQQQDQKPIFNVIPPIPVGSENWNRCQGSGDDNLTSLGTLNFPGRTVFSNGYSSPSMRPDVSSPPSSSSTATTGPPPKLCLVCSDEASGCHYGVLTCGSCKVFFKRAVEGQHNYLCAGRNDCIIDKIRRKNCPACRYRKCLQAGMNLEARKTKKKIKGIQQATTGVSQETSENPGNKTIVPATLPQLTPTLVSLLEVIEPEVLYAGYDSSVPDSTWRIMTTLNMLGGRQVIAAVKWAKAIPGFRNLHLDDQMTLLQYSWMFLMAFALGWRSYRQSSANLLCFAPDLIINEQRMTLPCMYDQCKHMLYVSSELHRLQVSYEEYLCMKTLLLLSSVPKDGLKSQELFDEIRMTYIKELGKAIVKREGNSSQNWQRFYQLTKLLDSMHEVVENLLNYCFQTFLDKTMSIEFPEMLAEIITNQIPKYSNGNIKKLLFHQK", "experiment": "qHTS assay to identify small molecule antagonists of the glucocorticoid receptor (GR) signaling pathway (AID 720692)", "conditions": "GR-bla HeLa, beta-lactamase FRET ratio, dexamethasone-stimulated, 18 h; series mostly up to 58.5 µM; activity change, negative = inhibition: at the top concentration", "from_the_text": "U.S. Tox21 Program National Center for Advancing Translational Sciences [NCATS] NIH Chemical Genomics Center [NCGC] U.S. Environmental Protection Agency [EPA] National Institutes of Environmental Health Sciences [NIEHS] National Toxicology Program [NTP] U.S. Food and Drug Administration [FDA] Tox21 Assay Overview: The Glucocorticoid receptor (GR) is one of the members of the nuclear receptor family of ligand-dependent transcription factors. GR plays a critical role in carbohydrate, protein and lipid metabolisms and programmed cell death. CellSensor GR-bla HeLa cell line (Invitrogen) contains a beta-lactamase reporter gene under the control of the glucocorticoid response element stably integrated into HeLa cells, a cervical cancer cell line that expresses glucocorticoid receptor. The activation of the reporter gene under culture conditions can be detected by fluorescence intensity. This cell line has been used to screen the Tox21 10K compound library and to identify the compounds that inhibit the GR signaling.\nTox21 Assay Protocol Summary: The GR-bla HeLa cells were dispensed at 1500 cells/5 ul/well in 1536-well black wall/clear bottom plates using a Multidrop Combi (ThermoFisher Scientific, Waltham, MA) dispenser. After the assay plates were incubated at a 37 C/5% CO2 incubator for 4 hours, 23 nL of compounds dissolved in DMSO, positive controls or DMSO only was transferred to the assay plate by a pintool station (Kalypsys, San Diego, CA), followed by addition of 1 uL of dexamethasone (5 nM, final concentration in the well). The plates were incubated at 37 C for 18 hours. After 1 uL of LiveBLAzerTM B/G FRET substrate was added using a Flying Reagent Dispenser (Aurora Discovery, San Diego, CA), the plates were incubated at room temperature for 2 hours, and fluorescence intensity was measured by an Envision plate reader (PerkinElmer, Shelton, CT).", "values": [
      {"smiles": "CCOP(=S)(OCC)OP(=S)(OCC)OCC", "Potency": "inactive"},
      {"smiles": "C[C@]12CCC(=O)C=C1CC[C@@H]1[C@@H]2CC[C@@]2(C)[C@H]1CC[C@]2(C)O", "Potency": "6.01 µM (active) and 4.25 µM (active) and 2.61 µM (active)"},
      {"smiles": "CCOS(=O)(=O)OCC", "Potency": "inactive"},
      {"smiles": "COc1ccc(CO)cc1", "Potency": "inactive"},
      {"smiles": "O=NN1CCOCC1", "Potency": "inactive"},
      {"smiles": "CCCCCCCCCC(CC)c1ccc(S(=O)(=O)O)cc1", "note": "(stereo not given)", "Potency": "inactive"},
      {"smiles": "CCC1(c2ccc(N)cc2)CCC(=O)NC1=O", "note": "(stereo not given)", "Potency": "inactive"},
      {"smiles": "Oc1ccc(Cl)cc1Cl", "Potency": "inactive"},
      {"smiles": "CCOP(=S)(OCC)SCn1c(=O)oc2cc(Cl)ccc21", "Potency": "inactive"},
      {"smiles": "OCCOCCO", "Potency": "inactive"},
      {"smiles": "CCOC(=O)c1ccccc1N", "activity change, negative = inhibition": "-9.17% (inactive)"},
      {"smiles": "ClC(Cl)(Cl)c1ccccc1", "Potency": "inactive"},
      {"smiles": "ClCC(Cl)CCl", "Potency": "inactive"},
      {"smiles": "O=P(OCCCl)(OCCCl)OCCCl", "Potency": "inactive"},
      {"smiles": "Clc1cccc(Cl)c1", "Potency": "inactive"},
      {"smiles": "C=CC(Cl)CCl", "note": "(stereo not given)", "Potency": "inactive"},
      {"smiles": "CCCCOC(=O)COC(=O)c1ccccc1C(=O)OCCCC", "Potency": "inactive"},
      {"smiles": "CNC(=O)Oc1cccc2c1OC(C)(C)C2", "Potency": "inactive"},
      {"smiles": "O=[N+]([O-])c1ccc(Nc2ccccc2)cc1", "Potency": "49.4 µM (active)"},
      {"smiles": "CCNc1nc(Cl)nc(NC(C)(C)C#N)n1", "Potency": "inactive"},
      {"smiles": "O=NN(c1ccccc1)c1ccccc1", "activity change, negative = inhibition": "0.213% (inactive)"},
      {"smiles": "Nc1ncn[nH]1", "Potency": "inactive"},
      {"smiles": "O=C(O)c1nn(Cc2ccc(Cl)cc2Cl)c2ccccc12", "Potency": "inactive and 43.4 µM (active)"},
      {"smiles": "CC(C)(C#N)N=NC(C)(C)C#N", "Potency": "inactive"},
      {"smiles": "Clc1ccc(C(Cl)(Cl)Cl)cc1", "activity change, negative = inhibition": "-8.34% [at 78.9 µM] (inactive)"},
      {"smiles": "CCCCCCCCCCCCCl", "Potency": "inactive"},
      {"smiles": "COc1ccc(O)c(C(C)(C)C)c1", "Potency": "inactive"},
      {"smiles": "C[C@]12CC[C@H]3[C@@H](CCC4=CC(=O)CC[C@@H]43)[C@@H]1CC[C@@H]2O", "Potency": "3.01 µM (active) and 4.25 µM (active) and 6.85 µM (active)"},
      {"smiles": "CC(C)(c1ccc(OCC2CO2)cc1)c1ccc(OCC2CO2)cc1", "note": "(stereo not given)", "Potency": "49 µM (active)"},
      {"smiles": "CC(O)CN(CC(C)O)CC(C)O", "note": "(stereo not given)", "Potency": "inactive"},
      {"smiles": "COP(=O)(NC(C)=O)SC", "note": "(stereo not given)", "Potency": "inactive"},
      {"smiles": "Brc1ccc(Br)cc1", "Potency": "inactive"},
      {"smiles": "CC(C)(c1ccccc1)c1ccc(O)cc1", "Potency": "48.6 µM (active) and 54.9 µM (active)"},
      {"smiles": "c1ccc(C2CO2)cc1", "note": "(stereo not given)", "activity change, negative = inhibition": "-4.38% [at 78.9 µM] (inactive)"},
      {"smiles": "Cc1ccc([N+](=O)[O-])cc1", "Potency": "inactive"},
      {"smiles": "CCCCOCC1CO1", "note": "(stereo not given)", "Potency": "inactive"},
      {"smiles": "CCCCC(C#N)(Cn1cncn1)c1ccc(Cl)cc1", "note": "(stereo not given)", "activity change, negative = inhibition": "-14.6% (inactive)"},
      {"smiles": "S=c1[nH]c2ccccc2[nH]1", "activity change, negative = inhibition": "-3.76% (inactive)"},
      {"smiles": "Cc1ccc(N=CN(C)C=Nc2ccc(C)cc2C)c(C)c1", "activity change, negative = inhibition": "3.46% (inactive)"},
      {"smiles": "CC1CC(=O)O1", "note": "(stereo not given)", "Potency": "inactive"}
    ]}
  ]
}
